Sampled rows, rich in hits. Any-hit rate of the full collection: about 0.77%.
RecA intein inh = inhibitors of M. tuberculosis RecA intein splicing | P9WHJ3 | cell-free RecA intein splicing, fluorescence | inhibition, % (test concentration not listed) | hit rate 0.75% among 290,000 | AID 2221; in the data active = inhibition above about 30%;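 also: 0% = vehicle wells and 100% = reference inhibitor control wells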
Target sequence (P9WHJ3 whole entry, looked up): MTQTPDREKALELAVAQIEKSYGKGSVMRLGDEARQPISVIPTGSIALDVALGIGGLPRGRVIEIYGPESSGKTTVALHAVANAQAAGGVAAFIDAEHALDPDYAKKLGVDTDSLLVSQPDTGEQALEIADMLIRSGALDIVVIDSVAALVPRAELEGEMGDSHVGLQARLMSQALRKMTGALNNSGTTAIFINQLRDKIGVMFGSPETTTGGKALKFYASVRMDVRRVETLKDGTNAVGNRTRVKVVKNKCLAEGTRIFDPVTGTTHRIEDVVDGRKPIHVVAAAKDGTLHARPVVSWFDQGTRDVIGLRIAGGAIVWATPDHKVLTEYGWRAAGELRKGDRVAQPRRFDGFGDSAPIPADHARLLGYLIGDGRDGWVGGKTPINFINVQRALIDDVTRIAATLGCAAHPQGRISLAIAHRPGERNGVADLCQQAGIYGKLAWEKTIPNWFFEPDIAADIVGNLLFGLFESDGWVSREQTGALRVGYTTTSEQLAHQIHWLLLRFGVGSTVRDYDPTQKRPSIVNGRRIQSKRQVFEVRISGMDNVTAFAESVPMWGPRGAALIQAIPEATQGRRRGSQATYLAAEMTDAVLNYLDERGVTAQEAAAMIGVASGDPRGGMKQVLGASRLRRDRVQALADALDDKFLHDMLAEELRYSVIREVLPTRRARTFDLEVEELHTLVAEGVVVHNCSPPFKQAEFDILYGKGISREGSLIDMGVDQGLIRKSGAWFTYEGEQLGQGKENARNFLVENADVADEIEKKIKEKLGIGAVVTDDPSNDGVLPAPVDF
RmlCD inh 1536 = blocks M. tuberculosis RmlC and RmlD coupled enzymes; RmlC+RmlD coupled enzyme assay, percent inhibition; primary screen in compound mixtures; hit rate 0.03% among 160,000; inhibition, % at 3.6 µM; in the data active = inhibition mostly above about 34%, no sharp cut-off
GFP chromo cs = counter-screen GFP chromophore formation inhibition; shares compounds with RecA intein inh; cell-free GFP chromophore formation, fluorescence; EC50, µM; hit rate 83% among 2,100; AID 434968; call rule not given here
* hit, by the source's call; ? = inconclusive; . = no result given.

SMILES | RecA intein inh | RmlCD inh 1536 | GFP chromo cs
CCC(=NCC1CCCO1)c1c(O)n(-c2ccccc2C)c(=O)[nH]c1=O (stereo not given) | 4.5 | 67.3 | .
COC(=O)C1=C(C)NC(C)=C(C(=O)OC)C1c1ccc(OC(=O)c2ccco2)cc1 | 1.4 | . | .
Cc1ccc(C(=O)NC2(O)C(=O)c3ccccc3C2=O)cc1C | 68.2* | 2.2 | 12.1*
COC(=O)c1ccccc1S(=O)(=O)N1CCC(C(=O)OCc2cccc(OC)c2OC)CC1 | 1.5 | . | .
Cc1ccc(C(=O)OCC(=O)Nc2ncc(Cl)cc2Cl)cc1NC(=O)c1ccco1 | 1.8 | 7.0 | .
O=c1oc2cc(Oc3ccc(C(F)(F)F)cc3[N+](=O)[O-])ccc2c2c1CCC2 | -4.2 | -13.7 | .
Cc1ccc(N(CC(=O)NCC2CCCO2)C(=O)CCC(=O)Nc2nccs2)cc1 (stereo not given) | -2.0 | . | .
CCCc1nn(C)c2c1C(c1cccnc1)C(C#N)=C(N)O2 (stereo not given) | 59.7* | 90.1 | 24*
COCCN(C(=O)COC(=O)CCC(=O)c1ccc(Cl)cc1)c1c(N)n(Cc2ccccc2)c(=O)[nH]c1=O | 2.7 | . | .
CC(SCc1ccccc1)C(=O)Nc1ccc(F)cc1 (stereo not given) | 2.1 | . | .
c1ccc(-c2nc(N3CCOCC3)c3ccccc3n2)nc1 | -1.2 | 14.3 | .
CCN(CCNC(=O)C1CCCN(c2ncnc3c2nc2n3CCCCC2)C1)Cc1ccccc1 (stereo not given) | 0.3 | . | .
O=C1C(Nc2cccc(O)c2)=C(N2CCCCC2)C(=O)c2ccccc21 | 79.5* | 0.8 | 3.03*
Cc1nn(Cc2ccccc2)c2c1C(c1ccc(Cl)cc1)C(C#N)=C(N)O2 (stereo not given) | 59.9* | . | 16.2*
COC(=O)[C@@]1(Cc2ccc(F)cc2)[C@H]2c3cc(C(=O)N(C)C)n(Cc4ccc(OC(F)(F)F)cc4)c3C[C@H]2CN1C(=O)c1ccccc1 | 11.4 | . | .
CC(C)c1nnc(NC(=O)CCS(=O)(=O)c2nc(-c3cccs3)cc(C(F)(F)F)n2)s1 | 32.3* | 4.8 | >38
CN(C)CCN1C(=O)c2oc3ccc(F)cc3c(=O)c2C1c1ccncc1 (stereo not given) | 1.9 | -2.9 | .
O=Cc1cn(CCOc2ccccc2)c2ccccc12 | 2.3 | . | .
CCc1[nH]nc2c1C1(CCN(C(=O)OCc3ccccc3)CC1)C(C#N)=C(N)O2 | 27.8 | -2.3 | .
Cc1cnc(NC(=O)C(C)N2C(=O)C3CC=CCC3C2=O)s1 (stereo not given) | -7.6 | . | .
Nc1nn2c(-c3ccccc3)cc(=O)[nH]c2c1N=Nc1ccc(O)cc1 | 52.2* | 9.1 | 1.98*
O=c1[nH]c(/C=C/c2cccnc2)c([N+](=O)[O-])c(=O)[nH]1 | 40.8* | -10.4 | >38
O=C(C[n+]1ccccc1)N/N=C/c1ccccc1[N+](=O)[O-] | -1.4 | -11.9 | .
CCC(=O)Nc1c(C)nn(-c2ccc(C)c(C)c2)c1C | -3.7 | 8.7 | .
O=C(CN(Cc1ccc(Br)cc1)S(=O)(=O)c1ccccc1)NCc1cccnc1 | 2.1 | . | .
SMILES | RecA intein inh | RmlCD inh 1536 | GFP chromo cs
Cn1c2c(c(=O)n(C)c1=O)C(c1ccccc1F)C(C#N)=C(N)O2 (stereo not given) | 1.7 | -8.9 | .
CCS(=O)(=O)C1=NN2C(=N)/C(=C\c3ccc(OC(=O)c4ccco4)c(Br)c3)C(=O)N=C2S1 | 10.5 | . | .
CCN(C(=O)CSc1ncccc1C(=O)Oc1cccc([N+](=O)[O-])c1)c1cccc(C)c1 | 32.8* | 12.9 | ?
Cc1ccc(C2C(C#N)=C(N)Oc3n[nH]c(-c4cccs4)c32)s1 (stereo not given) | 66.7* | -7.0 | 8.81*
Cc1nc(-c2ccc(C(=O)N3CCCC3)cc2)cs1 | -0.4 | -8.8 | .
Cc1onc(-c2ccccc2)c1-c1nc2ccccc2c(=O)o1 | 31.8* | 8.2 | 2.29*
N#CC1=C(N)Oc2c(c(=O)sc3ccccc23)C1c1ccncc1 (stereo not given) | 2.5 | -32.4 | .
Cc1cc(N)n(-c2ccc([N+](=O)[O-])cc2)n1 | 0.7 | -0.9 | .
O=[N+]([O-])/C=C\c1ccc(N2CCOCC2)cc1 | 2.0 | . | .
Cc1ccc(C)c(C(=O)Cn2ncc(Cl)c(Cl)c2=O)c1 | 19.2 | 1.6 | .
COc1ccc(N2C(=O)C(Cl)=C(Oc3cccc(OC)c3)C2=O)cc1 | 38.8* | 0.7 | 20.2*
CCOC(=O)C1CCN(Cc2cc(C(C)C)c(O)c(C(C)C)c2)CC1 | 59.0* | 2.9 | >38
CS(=O)(=O)c1ccc(C(=O)OCC(=O)NC23CC4CC(CC(C4)C2)C3)cc1[N+](=O)[O-] | 32.1* | 7.4 | >38
Cc1ccc(SCc2[nH]nc3c2C2(C(=O)N(C)c4ccccc42)C(C#N)=C(N)O3)cc1 (stereo not given) | 10.1 | -7.2 | .
O=C(O)CSc1cc(NS(=O)(=O)c2ccc(Br)cc2)c2ccccc2c1O | 96.9* | . | 0.68*
CN1N=C(C(F)(F)F)CC1=O | -10.2 | -7.5 | .
Cc1noc2ncnc(N3CCCC3)c12 | -0.4 | 5.1 | .
CC(C)CN(CC(C)C)S(=O)(=O)N1CCC(C(=O)NCCc2ccc(Cl)cc2)CC1 | 1.1 | 15.9 | .
CCc1noc(C)c1C(=O)Oc1ccc(N(C)S(=O)(=O)c2ccccc2)cc1 | 10.8 | . | .
O=C1CC2(CCN(C(=O)c3ccccc3F)CC2)Oc2ccccc21 | -1.8 | . | .
CCCc1[nH]nc2c1C(c1cc(OC)cc(OC)c1)C(C#N)=C(N)O2 (stereo not given) | 44.4* | 4.1 | 3.96*
O=S(=O)(Nc1ccccc1)c1cccc2nonc12 | -0.5 | . | .
COCc1[nH]nc2c1C(c1c(F)cccc1Cl)C(C#N)=C(N)O2 (stereo not given) | 6.5 | . | .
O=[N+]([O-])c1cncc([N+](=O)[O-])c1Nc1cccc(O)c1 | 46.1* | . | 15.6*
CCOC(=O)C1=Nc2ccccc2C1=[N+]=[N-] | 1.2 | . | .
SMILES | RecA intein inh | RmlCD inh 1536 | GFP chromo cs
CCc1ccc(N2C(=O)C(Cl)=C(N3CCOCC3)C2=O)cc1 | 77.6* | -10.7 | 5.28*
COc1cccc(OCCSc2nc(N)cc(N)n2)c1 | -4.1 | . | .
Cc1ccc(S(=O)(=O)N2CCOCC2)cc1C(=O)NCCN1C(=O)S/C(=C\c2ccccc2Cl)C1=O | 13.3 | -3.2 | .
CC1(C)C=C2C(=NN(c3ccccc3)C(N)=C2C#N)CO1 | 90.4* | . | 1.49*
Nc1cc2c3c(cccc3c1)C(=O)N(CCN1CCCC1)C2=O | -13.4 | -3.5 | .
COc1cccc(N2CC(C(=O)Nc3nnc(SCC(=O)c4ccccc4)s3)CC2=O)c1 (stereo not given) | 94.1* | 20.4 | >38
O=C1CCc2cc(S(=O)(=O)N3CCCCC3)cc3c2N1CCC3 | -2.8 | . | .
CCC(=O)N(CC)C1=C(O)c2ccccc2C(=O)C1=O | 73.0* | . | 12*
O=[N+]([O-])c1ccc(-c2ccc(/C=N/Nc3nc(NCc4ccccc4)nc(N4CCOCC4)n3)o2)cc1 | -15.4 | -8.8 | .
COc1cc(C2C(C#N)=C(N)OC3=C2C(=O)CCC3)ccc1OC(=O)N1CCOCC1 (stereo not given) | 0.2 | -8.5 | .
O=C(NCCCN1CCCC1)c1ccc(Cn2c(=S)[nH]c3ccc(Br)cc3c2=O)cc1 | -3.4 | -0.5 | .
CCSc1cc(N2CCOCC2)nc(-c2ccccc2)n1 | -1.3 | . | .
COc1ccccc1NC(=O)CSc1nnc(-c2ccco2)n1Cc1ccco1 | 2.2 | . | .
CCOc1ccccc1C1C(C#N)=C(N)Oc2cc(C)n(C)c(=O)c21 (stereo not given) | . | 1.5 | .
N#CC(C#N)=C(Nc1ccc(F)cc1)SCc1cccc(Br)c1 | 55.3* | 6.8 | 4.72*
Oc1ccc(O)c(Cc2nc3ccccc3s2)c1 | 31.3* | 3.5 | >38
CC(C)(C)c1ccc(-n2nc(C(N)=O)c(O)cc2=O)cc1 | -3.6 | -3.4 | .
N#CC1=C(N)Oc2n[nH]c(-c3cccs3)c2C1C1C=CCCC1 (stereo not given) | 9.5 | -6.3 | .

From PubChem
